A selection: hits, their analogues and other compounds. The true share with any hit is near 2.8%.
IP6K1 inh – blocks human inositol hexakisphosphate kinase 1. Q92551. IP6K1 kinase, ADP-Glo luminescence, 2 h; hits give low values. activity change, % (series mostly up to about 58 µM). hit rate 0.81% among 140,000; in the data active = activity change below about -25%
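ADP-Glo luminescence measures ADP made by human IP6K1 during a 2 h RT reaction with ATP/IP6 (mix at 1.3 mM/130 uM); top library doses 57.5 and 19.1 uM final.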
SNCA viab count – cell viability loss counter-screen; HEK-293-SNCA-luc viability, GF-AFC fluorescence, 24 h; Potency, µM (top dose mostly 57.1 µM), usual class: cytotoxic; hit rate 0.12% among 150,000; AID 1671193; also: nearly all actives have a fitted effect of over 30% in size
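Cytotoxicity counterscreen: after 24 h compound treatment of genome-edited SNCA-luciferase HEK-293 cells, live-cell protease substrate GF-AFC read by fluorescence after 30 min; activity scaled between DMSO (0%) and medium-only (-100%), curves Hill-fitted.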
KDM5B inh – inhibitors of human KDM5B histone demethylase; Potency, µM (titrated, usually from 57.7 µM), most hits filed as inhibitors; Q9UGL1; AID 1347165; KDM5B demethylase, FDH-coupled NADH fluorescence (FDH is formaldehyde dehydrogenase); hit rate 2.6% among 220,000; also: nearly all actives have a fitted effect of over 70% in size
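Compound dilutions met 200 nM (final) KDM5BΔAP for 10 min at room temperature before substrate addition. The substrate mix held 12.5 µM H3K4me3 with cofactors 25 µM α-ketoglutarate and 50 µM Fe²⁺. NADH signal gain over 30 min defined activity.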
SNCA expr inh – SNCA gene expression inhibition. hit rate 0.17% among 140,000. HEK-293 SNCA-luciferase knock-in, luminescence, 24 h. Potency, µM (top dose mostly 57.2 µM), hits mostly inhibitors; also: nearly all actives have a fitted effect of over 45% in size
A number is an active result; i = inactive; ? = inconclusive; nt = not tested or not shown. Unless noted, calls follow the shape of the dose curve; as a rule, active = well fitted curve in the direction sought with a large enough effect; inconclusive = small, poorly fitted or top-dose-only effect, or another doubt; inactive = no such curve, though single readings can be large; an effect the other way counts as inactive or inconclusive.

SMILES	IP6K1 inh	SNCA viab count	KDM5B inh	SNCA expr inh
Cc1nc2c(C(=O)O)cnn2c(C)c1Cc1ccccc1	i	i	?	i
N#Cc1ccc([S+](=O)([O-])N2CCC3(CC2)OCCN(CC2CCOCC2)C3=O)cc1	i	i	32µM	i
COc1ccccc1-c1[nH]nc2ncc(C(=O)NCc3ccccc3)nc12	i	i	32µM	i
Cc1ccc(-c2cc3c(=O)n(CCNC(=O)Cc4ccsc4)ccn3n2)cc1C	i	i	i	i
Cn1nc(-c2nncn2CC2CC2)c2c1CCN(C(=O)c1cn[nH]c1-c1ccccc1)C2	i	i	i	i
Cc1ccc(-c2nnc3ccc(NC4CCCCC4)nn23)nc1	i	i	?	i
Cn1cccc1C(=O)N1CCCC(c2nnnn2C)C1 (stereo unspecified)	i	i	?	i
NS(=O)(=O)c1ccc(NC(c2ccccc2)C2CC2)c([N+](=O)[O-])c1 (stereo unspecified)	nt	nt	i	nt
OB(O)c1cccc2c1Sc1ccccc1S2	nt	nt	i	nt
Cc1nc(-c2cccc(Cl)c2)n(Cc2nc(-c3ccc(OC(C)C)cc3)oc2C)c(=O)c1CCO	i	i	11µM	i
CC(C)CN1C(=O)CO[C@H](c2ccc(NC(=O)C3CC3)cc2)[C@H]1CO	i	i	i	i
Cc1cn2nc(C(=O)NC3CCC(C)CC3)cc2c(N2CCCC2)n1 (stereo unspecified)	i	i	28µM	i
COc1ccc(-c2cnc(Nc3ccc(CN4CCN(C)CC4)cc3)c3c2CCO3)cn1	i	?	?	i
CN1Cc2ccc(NCc3ccccc3)nc2C(C)(C(=O)Nc2ccccc2)C1 (stereo unspecified)	i	?	28µM	?
Cc1cccc2c(C(=O)N(C)C(C)Cc3ccccn3)cc(-c3cnc(N)nc3)nc12 (stereo unspecified)	i	i	32µM	i
COc1cccc(CCC(=O)N[C@@H]2COCC[C@@H]2Oc2cccc(F)c2)c1	i	i	i	i
CN1CCC2(C1)CN(Cc1ccccc1)c1ccc(C(=O)NCC3CC3)cc12 (stereo unspecified)	i	i	35µM	i
CN(C)C[C@@H]1CN(c2ccccn2)C[C@H]1NC(=O)c1ccc2c(c1)OCO2	i	i	28µM	i
O=C(CC1CCCCC1)NCc1nnc2cc(-c3nc(C4CC4)no3)ccn12	i	i	14µM	i
Cc1ccc(C(=O)NC2CCN(c3nc4ncccc4o3)CC2)cc1	i	?	35µM	i
Fc1cc(F)cc(Cc2nc3nccc(-c4cccs4)n3n2)c1	i	i	25µM	i
C[N+](C)([O-])CCNc1ccc(NCC[N+](C)(C)[O-])c2c1C(=O)c1c(O)ccc(O)c1C2=O	nt	i	nt	i
O=C(Cc1ccc(F)cc1)NCCn1ccn2nc(-c3ccc(F)cc3)cc2c1=O	i	i	i	i
O=C(NCc1nnc2ccc(-c3ccc(Cl)cc3)nn12)c1ccc(F)c(F)c1	i	i	32µM	i
Clc1ccc(-c2noc(CSc3nncc4ccccc34)n2)cc1	nt	nt	i	nt
SMILES	IP6K1 inh	SNCA viab count	KDM5B inh	SNCA expr inh
Cc1ccc2c(c1)c(C(=O)N[C@H](c1cnn(C)c1)C1CC(O)C1)nn2C (stereo partly specified)	i	i	28µM	i
O=C(c1cc(Br)cn2ccnc12)N1CCC(N2CCNC2=O)CC1	i	i	?	i
c1ccc(CC2CCOC3(CCN(Cc4ccncc4)CC3)C2)cc1 (stereo unspecified)	i	i	?	i
CC(C)(C)c1ccccc1NC(=O)c1ccc2c(c1)CCC2	nt	nt	i	nt
O=c1ncn(CC2CC2)c2ccc(-c3ccc(F)cc3F)nc12	i	i	32µM	i
Cc1ccc(C(=O)N2CCc3c(nc4cc(-c5ccccc5)[nH]n4c3=O)C2)cn1	i	i	25µM	i
CN1CCN(c2ccc(-c3cn(C)c(=O)n4cc(CNc5ccccc5)nc34)cn2)CC1	i	i	28µM	i
c1cncc(COc2cc3c(cn2)NCCN(CC2CCCCC2)C3)c1	i	i	25.1µM	i
Cc1noc2c(NCC3CCOCC3)cc(-c3ccc(Cl)cc3)nc12	i	i	i	i
CCC1(CO)CCCN(Cc2ccc3c4c(cccc24)C(=O)OC3)C1 (stereo unspecified)	i	i	11µM	i
COCc1c(C(=O)N[C@@H]2CN(c3ncccn3)C[C@H]2CN(C)C)noc1C	i	i	28µM	i
CCn1cc(C(=O)CSc2nnc(C)s2)c2ccccc21	nt	nt	i	nt
COc1ccccc1/C=C/CN1CCn2nc(CO)cc2C1	i	i	28µM	i
Cc1nn2c(c1-c1ccccc1Oc1ccccc1)N(C(=O)c1ccc(F)cc1)CCC2	i	i	i	?

Screens (PubChem BioAssay)
